Rows were chosen to be rich in hits. Some 7.8% of all compounds tested hit in one or more screens of this group.
sEH activator: activators of human soluble epoxide hydrolase | P34913 | purified human sEH enzymatic activity, activator screen | activation, % at 2 µM | 0.04% of 91,000 active | AID 717; in the data active = activation above about 37%
Cav32 inh: blocks human Cav3.2 T-type calcium channel; Cav3.2-expressing cells, Fluo-4 calcium fluorescence FDSS; active compounds read low; AID 449739; B-score at 10 µM; 4% of 100,000 active; O95180;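 active = single-dose well whose peak fluorescence ratio is a statistical outlier from its plate by either plate-standardised score or position-corrected B-score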
PostGolgi ctrl: growth of the yeast control strain, post-Golgi counter-screen | efflux-deficient yeast background strain, growth absorbance A615, 16 h | inhibition, % at 10 µM | 5% of 98,000 active | AID 738
sEH inh: inhibitors of human soluble epoxide hydrolase. inhibition, % at 2 µM. 0.34% of 91,000 active. recombinant human sEH enzymatic activity assay. AID 707. P34913; in the data active = inhibition above about 80%
PostGolgi yeast: growth inhibition of a yeast mutant, post-Golgi transport screen | post-Golgi transport phenotypic cell assay | 0.9% of 98,000 active | inhibition, % at 10 µM;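 note: yeast cells grown in 1536-well plates; yeast grown about 18 h at 30C before absorbance read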
Active calls of the source: *; · = not tested or not shown. Cut-off read from the data, not from the text of the source, unless noted: active = inhibition above about 30%; inactive = the rest.

SMILES	sEH activator	Cav32 inh	PostGolgi ctrl	sEH inh	PostGolgi yeast
O=C(NCc1ccco1)C(c1ccc(F)cc1)N(CC1CCCO1)C(=O)Cn1nnc2ccccc21 (stereo not given)	2	-4.9*	-10	-2	-7
Nc1cccc(-c2nc3ccccc3s2)c1	3	0.039	31*	-1	1
N#Cc1ccccc1NCc1ccccc1	21	-0.46	32*	-17	-2
O=C(C1CCCC1)N(c1ccccc1)C1C=CS(=O)(=O)C1 (stereo not given)	·	1.3	11	·	2
c1ccc(-c2nnc3sc(Cc4cccs4)nn23)cc1	-7	0.64	30*	10	3
COn1c(-c2ccccc2)nc2ccc(Cl)cc21	-10	·	17	8	1
C=CCn1c(NC(C)c2cc(Cl)ccc2O)nc2ccccc21 (stereo not given)	-3	·	32*	5	-5
Cc1cccc(NC(=O)c2nc(-c3ccccc3)n(-c3ccccc3)n2)c1C	-5	-6.6*	26	8	5
CCC(C)(C)NC(=O)C(c1ccc(OC)cc1)N(Cc1cccs1)C(=O)CCC(=O)Nc1cc(C)on1 (stereo not given)	0	-5.5*	·	3	·
O=C(NCCCCc1ccccc1)C1CC(c2ccccc2C(F)(F)F)=NO1 (stereo not given)	·	-2	·	·	·
Cc1oc(=O)c(NC(=O)c2cccc(Cl)c2)cc1C(=O)c1ccccc1	-14	-0.39	5	17	-4
O=C(CSc1nncs1)N1c2ccccc2Sc2ccccc21	·	0.4	28	·	1
Cc1ccccc1NC(=S)NNC(=O)c1csc2c1CCC(C)C2 (stereo not given)	-4	-2.5	7	6	4
CCCCNC(=O)CN(CCc1ccccc1)S(C)(=O)=O	-10	-5.3*	3	13	-6
Cc1nc(-n2nnc3ccccc32)c2c3c(sc2n1)CCCC3	23	-1	32*	-23	2
CCc1nnc(NC(=O)c2ccc(S(=O)(=O)N(CC)Cc3ccccc3)cc2)o1	-7	-4.4*	6	6	9
Cc1cccc(OCCn2c(-c3ccco3)nc3ccccc32)c1	-6	-2.8	30*	9	12
CCOC(=O)[C@@H]1[C@H]2COc3ccc(Br)cc3[C@@H]2N2C(=O)N(c3cccc(F)c3)C(=O)[C@]12C	·	-1.7	·	·	·
CCc1nnc(NC(=O)C(C)Sc2ccccc2)s1 (stereo not given)	-14	0.63	-6	12	1
N#Cc1cc2c(nc1SCc1ccccc1)CCCCC2	25	-0.81	31*	-21	-3
Cc1cccc2cc(CN(Cc3nnnn3Cc3ccco3)C3CCCC3)c3nnnn3c12	-2	·	43*	1	17
COC(=O)C(C)N(C(=O)c1cccc2ccccc12)c1c(C)cccc1C (stereo not given)	31	-7.1*	36*	-34	10
CC1CCN(c2nc3ccc(C(=O)N4CCN(Cc5ccc6c(c5)OCO6)CC4)cc3s2)CC1	-6	·	41*	5	10
Oc1ccc(/C=N/Nc2cccc3cccnc23)c(O)c1	-1	-0.0048	19	1	2
CCOc1ccc(NC(=O)CN(c2cccc(C(F)(F)F)c2)S(C)(=O)=O)cc1	3	-3.8*	7	0	-6
SMILES	sEH activator	Cav32 inh	PostGolgi ctrl	sEH inh	PostGolgi yeast
CCC/S(CC1CC1(Cl)Cl)=N\S(=O)(=O)c1ccc(C)cc1 (stereo not given)	11	1	-6	-11	-5
Cc1ccc(N2CCN(C(=O)CCc3nc4ccccc4[nH]3)CC2)c(C)c1	-6	-4.8*	11	5	-2
CCN1N=C(c2ccccc2)Cn2c1nc1ccccc12	-6	1.1	30*	0	17
Oc1ccc(Br)cc1/C=N/n1cnc2ccccc21	5	0.75	32*	-7	3
O=S(=O)(c1ccccc1)c1cnn(-c2ccccc2)c1-c1ccc(Cl)cc1	0	-3.9*	39*	2	6
COc1ccc(OC)c(NC(=O)Cc2coc3cc(C)cc(C)c23)c1	0	-1.4	-3	-3	-9
CC1CC(OCC(O)CN2CCN(Cc3ccccc3)CC2)CC(C)(C)C1 (stereo not given)	-6	-2	32*	8	83*
CCCOC(=S)NC(=O)c1sc2ccccc2c1Cl	-13	-0.017	7	12	-6
O=C(Cc1ccc(Cl)cc1)Nc1ccc(N2CCN(C(=O)c3ccco3)CC2)c(Cl)c1	-86	-2.6	60*	86*	-6

High-throughput results as filed in PubChem BioAssay.
